From PubChem
KKLEB cytotox: counter-screen for CF NF-kB inhibitors: cytotoxicity; KKLEB CF airway cells viability, ATPlite luminescence, overnight; hits give low values; cells stimulated with P. aeruginosa culture filtrate; activity change (cytotoxicity), % at 5 µM; actives 0.36% (n = 360,000);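 active = corrected activity change at or below -50% at 5 µM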
Mdm2 MdmX PPI: inhibitors of human Mdm2/MdmX interaction. O15151+Q00987. SaOS-2 split-luciferase Mdm2/MdmX complementation, luminescence. inhibition, % at 8 µM. actives 3% (n = 330,000). AID 485346;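 active = inhibition of at least 50% at 8 µM in the primary screen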
Peg3 prom inh: inhibitors of Peg3 promoter; HeLa PEG-Prom luciferase reporter, luminescence, overnight; inhibition, % at 20 µM; actives 1.7% (n = 360,000); AID 588405;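 active = inhibition of at least 50% at 20 µM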
CF NFkB inh: cystic fibrosis NF-kB activation inhibition | KKLEB NF-kB-GFP reporter, PAF-induced, GFP fluorescence overnight | inhibition, % at 5 µM | actives 0.86% (n = 360,000) | AID 588850;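 active = at least 50% inhibition at 5 µM, scaled per plate between neutral and stimulator controls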;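 also: PAF is a Pseudomonas aeruginosa culture filtrate used as stimulus; plate controls were PAF-stimulated DMSO wells for no effect and unstimulated DMSO wells for full effect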
LGR2 antag: blocks bursicon-induced cAMP signaling via Drosophila LGR2; inhibition, % at 9.99 µM; actives 0.35% (n = 380,000); HEK293 LGR2, CRE-luciferase, bursicon-stimulated, 4 h;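 active = drop in luminescence signal, shown as inhibition above about 50% in the replicate tests, limit read from the data, passing the limit was not always enough; inconclusive = probably only some replicates passing the limit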;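 also: agonist challenge used bursicon conditioned medium at about half maximal strength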
HSP90 inh: inhibitors of HSP90 luciferase refolding in rabbit reticulocyte lysate; actives 0.91% (n = 290,000); inhibition, % at 5.6 µM; luciferase refolding luminescence, 3 h;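 active = inhibition above the screen-wide mean plus 3 SD, computed separately per campaign, cut at about 16% in these data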;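 also: 0% = DMSO wells and 100% = 60 µM geldanamycin wells; inhibitors lower the luminescence because luciferase stays unfolded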
HSP90 confirm: HSP90 inhibition, confirmation assay. actives 64% (n = 2,300). inhibition, % at 5.9 µM. AID 1846. shares compounds with HSP90 inh. rabbit reticulocyte lysate, luciferase refolding luminescence, 3 h; in the data active = inhibition above about 18%;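 also: 0% = vehicle wells and 100% = reference inhibitor wells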
luciferase ctr: counter-screen for HSP90 inhibitors: inhibitors of firefly luciferase; shares compounds with HSP90 inh; purified native firefly luciferase, luminescence; inhibition, % at 5.9 µM; actives 48% (n = 2,300); AID 1847;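 active = inhibition above the mean inhibition of all tested sample wells plus 3 SD, cut at about 10% in these data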;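 also: 0% = DMSO with luciferase and 100% = wells lacking luciferase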
Target sequence (P08659 whole entry, looked up): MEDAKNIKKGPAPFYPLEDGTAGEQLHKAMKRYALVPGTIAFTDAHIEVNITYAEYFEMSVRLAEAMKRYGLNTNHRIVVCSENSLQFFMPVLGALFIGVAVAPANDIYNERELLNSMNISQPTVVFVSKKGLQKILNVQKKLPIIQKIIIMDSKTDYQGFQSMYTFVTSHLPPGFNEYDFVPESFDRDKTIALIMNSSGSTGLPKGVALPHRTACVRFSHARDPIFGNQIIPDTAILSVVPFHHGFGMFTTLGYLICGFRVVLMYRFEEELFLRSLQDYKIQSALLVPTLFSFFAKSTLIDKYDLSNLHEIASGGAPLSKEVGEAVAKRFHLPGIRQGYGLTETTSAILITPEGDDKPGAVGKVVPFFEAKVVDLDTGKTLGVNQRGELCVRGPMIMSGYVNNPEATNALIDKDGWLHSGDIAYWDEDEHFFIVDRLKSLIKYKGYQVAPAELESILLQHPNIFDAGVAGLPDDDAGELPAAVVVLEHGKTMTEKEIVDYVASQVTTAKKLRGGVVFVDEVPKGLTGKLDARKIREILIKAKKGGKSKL
The depositor's hits bear a star. An excerpt weighted towards active compounds, which were near 3.6% of everything screened.

For CCc1nc2ccc(C(=O)O)cc2nc1CC the results were KKLEB cytotox 8, Mdm2 MdmX PPI -18, Peg3 prom inh -130, CF NFkB inh 6, LGR2 antag -5, HSP90 inh 75*, HSP90 confirm 63* and luciferase ctr 51*.
O=C(Nc1nc2cc3c(cc2s1)OCCO3)c1cccs1 was read as KKLEB cytotox -14, Mdm2 MdmX PPI -13, Peg3 prom inh -27, CF NFkB inh -39, LGR2 antag 76*, HSP90 inh 39*, HSP90 confirm 62* and luciferase ctr 59*.
`Cc1c(/C(O)=C2\C(=O)C(=O)N(CCN(C)C)C2c2ccco2)cnn1-c1ccccc1` (configuration not stated) gave KKLEB cytotox 20, Mdm2 MdmX PPI 10, Peg3 prom inh 11, CF NFkB inh -17, HSP90 inh 52*, HSP90 confirm 21* and luciferase ctr 10*.
For c1c2c(cc3sc(N4CCOCC4)nc13)OCCO2 the results were KKLEB cytotox -9, Mdm2 MdmX PPI 36, Peg3 prom inh 28, CF NFkB inh 15, HSP90 inh 62*, HSP90 confirm 85* and luciferase ctr 78*.
Screening CO[C@H]1CN(C)C(=O)c2cc(NS(=O)(=O)c3cn(C)cn3)ccc2OC[C@@H](C)N(Cc2cccc(F)c2)C[C@H]1C returned LGR2 antag -7.
CCOc1ccc(OCc2cccc(C(=O)N3CCCC3)c2)cc1 was read as KKLEB cytotox 4, Mdm2 MdmX PPI 11, Peg3 prom inh -145, CF NFkB inh -29, LGR2 antag -32, HSP90 inh 21*, HSP90 confirm 30* and luciferase ctr 26*.
CC1(C)Cc2c(cnn2-c2ccc(F)cc2)C(NC(=O)c2ccco2)C1 (configuration not stated) was read as KKLEB cytotox 6, Mdm2 MdmX PPI 1, Peg3 prom inh -23, CF NFkB inh -7, LGR2 antag 0 and HSP90 inh 1.
`CN1C(C(=O)NCc2ccco2)=CC(c2ccc(F)cc2)=NS1(=O)=O` gave KKLEB cytotox 0, Mdm2 MdmX PPI -4, Peg3 prom inh 8, CF NFkB inh -12, LGR2 antag 14, HSP90 inh 56*, HSP90 confirm -1 and luciferase ctr -7.
`Cc1ccc2nc(-c3cccc(N)c3)oc2c1` gave KKLEB cytotox -16, Mdm2 MdmX PPI -71, Peg3 prom inh -53, CF NFkB inh -15, LGR2 antag 15, HSP90 inh 23*, HSP90 confirm 67* and luciferase ctr 64*.
For CCN(CC)CCn1c(=S)[nH]c2ccc(Cl)cc2c1=O the results were KKLEB cytotox 1, Mdm2 MdmX PPI -9, Peg3 prom inh 7, CF NFkB inh -12, HSP90 inh 45*, HSP90 confirm -6 and luciferase ctr -13.
For Cc1cc(S(=O)(=O)N2CCOCC2)ccc1OCC(=O)Nc1ccc(F)cc1 the results were KKLEB cytotox 8, Mdm2 MdmX PPI -4, Peg3 prom inh 3, CF NFkB inh -2, LGR2 antag -3 and HSP90 inh -3.
`CS(=O)(=O)c1ccc2nc(NC(=O)Nc3ccccc3F)sc2c1` gave KKLEB cytotox 7, Mdm2 MdmX PPI -206, Peg3 prom inh -286, CF NFkB inh 3, LGR2 antag -15, HSP90 inh 18*, HSP90 confirm 18* and luciferase ctr -2.
Screening COc1ccc(S(=O)(=O)N(C)C[C@H]2Oc3ccc(NS(=O)(=O)c4ccccc4)cc3C(=O)N([C@@H](C)CO)C[C@@H]2C)cc1 returned LGR2 antag -9.
Screening Cc1cccc(/C=N/NC(=O)c2ccc3c(c2)OCCO3)c1O returned KKLEB cytotox -28, Mdm2 MdmX PPI 15, Peg3 prom inh 1, CF NFkB inh -10, LGR2 antag 68*, HSP90 inh 32*, HSP90 confirm 59* and luciferase ctr 52*.
`Cc1cc(NC(=O)c2ccc(Cl)cc2)c(C)cc1O` gave KKLEB cytotox 8, Mdm2 MdmX PPI -23, Peg3 prom inh -91, CF NFkB inh -4 and HSP90 inh 2.
Screening O=C(C[C@@H]1CC[C@@H]2[C@H](COC[C@H](O)CN2C(=O)Nc2ccc(Cl)cc2)O1)N1CCCCC1 returned LGR2 antag -41.
`CCCNC(=O)[C@H]1[C@H](CO)[C@H]2Cn3c(ccc(-c4ccc(OC)cc4)c3=O)[C@@H]1N2CC` gave LGR2 antag 19.
Screening O=C(C[C@H]1C=C[C@@H](NC(=O)C2CCC2)[C@H](CO)O1)NC1CCC1 returned LGR2 antag 21.
For COc1ccc(/C=C2\SC(=S)N(CCC(=O)N3CCOCC3)C2=O)cc1 the results were KKLEB cytotox -8, Mdm2 MdmX PPI 49, Peg3 prom inh -20, CF NFkB inh 17, LGR2 antag -16 and HSP90 inh -1.
CCN(Cc1nc(-c2cccc(C)c2)no1)C(=O)c1ccco1 was read as KKLEB cytotox 5, Mdm2 MdmX PPI -6, Peg3 prom inh -49, CF NFkB inh -5, LGR2 antag -19, HSP90 inh 21*, HSP90 confirm -5 and luciferase ctr -8.
O=C(C[C@H]1CC[C@H](NC(=O)Nc2cc(F)ccc2F)[C@H](CO)O1)Nc1ccc(-c2ccccc2)cc1 was read as LGR2 antag -7.
For CO[C@H]1CN(C)C(=O)c2cc(NC(=O)Nc3cc(F)ccc3F)ccc2OC[C@H](C)N(C(=O)c2cnccn2)C[C@@H]1C the results were LGR2 antag -7.
Screening CC=Cc1ccc2n(c1=O)C[C@H]1[C@H](CO)[C@@H](C(=O)NCCOC)[C@@H]2N1Cc1ccccc1 (mixture of isomers) returned LGR2 antag 2.
O=C(NCc1ccc(F)cc1)C1CCCN1C(=O)Nc1cccc(F)c1 (configuration not stated) was read as KKLEB cytotox 5, Mdm2 MdmX PPI 23, Peg3 prom inh 16, CF NFkB inh 0, LGR2 antag 2, HSP90 inh 24*, HSP90 confirm -1 and luciferase ctr -3.
For Cc1ccc(-n2cc(C(=O)c3ccccc3O)cn2)cc1 the results were KKLEB cytotox -9, Mdm2 MdmX PPI -50, Peg3 prom inh -16, CF NFkB inh 4, HSP90 inh 31*, HSP90 confirm 61* and luciferase ctr 48*.
`COc1cc(OC)cc(C(=O)NCC(=O)OCC(=O)Nc2cc(S(C)(=O)=O)ccc2Cl)c1` gave KKLEB cytotox 1, Mdm2 MdmX PPI -5, Peg3 prom inh 4, CF NFkB inh -2, LGR2 antag 0, HSP90 inh 27*, HSP90 confirm -11 and luciferase ctr -15.
For C[C@@H]1CN([C@H](C)CO)C(=O)c2cc(NC(=O)C3CCCCC3)ccc2O[C@H]1CN(C)C(=O)Nc1ccc(F)cc1 the results were LGR2 antag 6.
